Data: PubChem BioAssay (Tox21)
“And” between values parts separate entries of the source, which are not always exact repeats. Equal entries are not always repeated. Results filed as inconclusive are left out. The source made the active and inactive calls. Unless noted, the call rests on the fitted dose curve.

Assays:
[1] = Nuclear factor erythroid 2-related factor 2/antioxidant responsive element (Nrf2/ARE) small molecule agonists: luciferase reporter gene qHTS assay in human keratinocytes (AID 1919969); further: nearly all actives have a fitted effect of over 35% in size; further: potency means the concentration at half of the fitted maximal effect
[2] = biological target: Gonadotropin-releasing hormone receptor (Homo sapiens) (UniProt P30968); assay: Human gonadotropin-releasing hormone receptor (GnRHR) small molecule agonists, calcium flux assay in GnRHR-HEK293 cells (AID 1920063); further: nearly all actives have a fitted effect of over 35% in size
Gonadotropin-releasing hormone receptor (Homo sapiens), sequence (P30968 whole entry, looked up): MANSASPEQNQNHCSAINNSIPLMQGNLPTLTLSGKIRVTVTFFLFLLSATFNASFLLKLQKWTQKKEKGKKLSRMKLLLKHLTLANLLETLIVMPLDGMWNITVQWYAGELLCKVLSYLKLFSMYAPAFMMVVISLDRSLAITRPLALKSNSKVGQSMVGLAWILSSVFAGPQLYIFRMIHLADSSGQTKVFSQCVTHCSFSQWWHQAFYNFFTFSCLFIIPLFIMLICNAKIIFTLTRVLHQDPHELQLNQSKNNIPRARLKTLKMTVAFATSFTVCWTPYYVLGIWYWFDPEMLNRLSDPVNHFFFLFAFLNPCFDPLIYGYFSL
Outline: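 Calcium-dye fluorescence, Ex/Em=480/540, recorded every 1 sec over 3 min after compound addition to GnRHR-HEK293 cells. Cells had been seeded 18 hours earlier and dye-loaded for 1 hour at 37 C. Fifteen concentrations, triplicates.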

[3] = biological target: KiSS-1 receptor (Homo sapiens) (UniProt Q969F8); assay: Human kisspeptin (KISS1R) small molecule agonists, calcium flux assay in KISS1R-HEK293 cells (AID 1920064; active means well fitted activation curve with a large enough effect in the repeat runs)
KiSS-1 receptor (Homo sapiens), sequence (Q969F8 whole entry, looked up): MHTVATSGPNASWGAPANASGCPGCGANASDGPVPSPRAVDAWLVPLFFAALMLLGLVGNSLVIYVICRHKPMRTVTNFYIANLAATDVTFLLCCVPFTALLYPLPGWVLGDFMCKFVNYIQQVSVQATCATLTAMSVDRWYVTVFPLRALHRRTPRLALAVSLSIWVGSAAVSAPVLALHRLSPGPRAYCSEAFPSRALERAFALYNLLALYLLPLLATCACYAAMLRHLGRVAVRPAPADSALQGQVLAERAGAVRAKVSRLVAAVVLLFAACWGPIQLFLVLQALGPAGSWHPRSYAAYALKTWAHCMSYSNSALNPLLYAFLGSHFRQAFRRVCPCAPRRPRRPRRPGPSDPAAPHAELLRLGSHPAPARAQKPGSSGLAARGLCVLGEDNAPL
Outline: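 Calcium flux read-out: kinetic fluorescence at Ex/Em=480/540, 1 s intervals over 3 min, after pin-tool compound addition to dye-loaded KISS1R-HEK293 cells. Fifteen concentrations, triplicates.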

[4] = G protein-coupled receptor (GPCR) small molecule agonists, calcium flux assay: HEK293 wild type cell line counter screen (AID 1920065)
Outline: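 Agonist mode; 18 h seeding at 37 C, 1 h dye load at 37 C; compounds pinned from DMSO, ATP as positive control; kinetic fluorescence 480/540 nm, 3 min, 1 s reads; 15 concentrations, triplicate.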

[5] = p53 small molecule agonists, cell-based qHTS assay with human liver microsomes (AID 1963577)
Outline: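 p53RE-bla reporter cells were pre-incubated 5 h at 37 C, then treated with compounds plus human liver microsomes (0.5 mg/mL final) and NADPH (0.5 mg/mL final) for 16 h at 37 C. Beta-lactamase activity was read by LiveBLAzer fluorescence after 2 h at room temperature.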

[6] = p53 small molecule agonists, cell-based qHTS assay with rat liver microsomes (AID 1963578)
Outline: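 p53RE-bla cells were exposed to compounds together with rat liver microsomes (0.5 mg/mL final) and NADPH (0.5 mg/mL final) for 16 h at 37 C, then read by LiveBLAzer beta-lactamase fluorescence after 2 h at room temperature.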

[7] = p53 small molecule agonists, cell-based qHTS assay with human liver microsomes: qHTS cell viability counter screen (AID 1963579); further: nearly all actives have a fitted effect of over 45% in size; further: potency means the concentration at half of the fitted maximal effect
Outline: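 p53RE-bla cells (4,000/well) were pre-incubated 5 h at 37 C, then given compounds in DMSO plus human liver microsomes (0.5 mg/mL final) and NADPH (0.5 mg/mL final) for 16 h at 37 C. Viability was read by CellTiter-Glo luminescence.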

[8] = p53 small molecule agonists, cell-based qHTS assay: qHTS cell viability counter screen (AID 1963581); further: nearly all actives have a fitted effect of over 45% in size
Outline: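 Cytotoxicity read-out: ATP-based luminescence (CellTiter-Glo, 30 min RT) measured in the same wells as the p53 reporter assay, HCT-116 p53RE-bla cells, 16 h compound exposure at 37 C.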

[9] = p53 small molecule agonists, cell-based qHTS assay (AID 1963582; active means well fitted activation curve with a large enough effect in the signal ratio in the repeat runs, not every such curve was filed as active; the % refers to the signal ratio)
Outline: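 Fluorescence intensity read-out of a beta-lactamase reporter under a p53 response element. Cells were exposed to DMSO-dissolved compounds for 16 h at 37 C, then developed with FRET substrate for 2 h at RT.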

[10] = biological target: 5-hydroxytryptamine receptor 2A (Homo sapiens) (UniProt P28223); assay: 5-hydroxytryptamine receptor 2A (HTR2A) small molecule antagonists, cell-based qHTS assay (AID 1963586); further: nearly all actives have a fitted effect of over 45% in size; further: potency means the concentration at half of the fitted maximal effect
5-hydroxytryptamine receptor 2A (Homo sapiens), sequence (P28223 whole entry, looked up): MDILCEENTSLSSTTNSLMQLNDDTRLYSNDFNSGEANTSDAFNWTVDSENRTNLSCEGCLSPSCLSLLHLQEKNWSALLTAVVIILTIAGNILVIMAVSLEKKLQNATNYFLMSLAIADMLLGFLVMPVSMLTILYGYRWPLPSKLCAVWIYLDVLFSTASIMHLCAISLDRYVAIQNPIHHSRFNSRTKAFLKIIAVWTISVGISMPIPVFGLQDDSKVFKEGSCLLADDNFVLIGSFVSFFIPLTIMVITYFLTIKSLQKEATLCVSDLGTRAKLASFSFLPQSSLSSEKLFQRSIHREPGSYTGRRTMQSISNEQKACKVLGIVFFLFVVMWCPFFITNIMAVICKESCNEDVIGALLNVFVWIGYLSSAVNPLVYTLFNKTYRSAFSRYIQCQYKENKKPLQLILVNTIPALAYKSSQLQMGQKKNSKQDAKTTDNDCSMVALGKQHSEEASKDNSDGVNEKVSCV
Outline: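 CHO cells stably expressing human HTR2A were plated for 18 h at 37 C, then loaded with calcium dye for 1 h. Compounds were preincubated 5 min at room temperature before DOI (4 nM solution) was added. Kinetic fluorescence was read for 3 min.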

[11] = biological target: 5-hydroxytryptamine receptor 2A (Homo sapiens) (UniProt P28223); assay: 5-hydroxytryptamine receptor 2A (HTR2A) small molecule agonists, cell-based qHTS assay (AID 1963587); further: nearly all actives have a fitted effect of over 30% in size
Outline: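 CHO cells stably expressing human HTR2A, plated 18 h, loaded with calcium dye 1 h at 37 C. Agonist mode: compounds added and intracellular calcium fluorescence recorded kinetically for 2 min at 1 sec intervals.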

[12] = biological target: Muscarinic acetylcholine receptor M1 (Homo sapiens) (UniProt P11229); assay: Cholinergic receptor muscarinic 1 (CHRM1) small molecule antagonists, cell-based qHTS assay (AID 1963588); further: nearly all actives have a fitted effect of over 40% in size
Muscarinic acetylcholine receptor M1 (Homo sapiens), sequence (P11229 whole entry, looked up): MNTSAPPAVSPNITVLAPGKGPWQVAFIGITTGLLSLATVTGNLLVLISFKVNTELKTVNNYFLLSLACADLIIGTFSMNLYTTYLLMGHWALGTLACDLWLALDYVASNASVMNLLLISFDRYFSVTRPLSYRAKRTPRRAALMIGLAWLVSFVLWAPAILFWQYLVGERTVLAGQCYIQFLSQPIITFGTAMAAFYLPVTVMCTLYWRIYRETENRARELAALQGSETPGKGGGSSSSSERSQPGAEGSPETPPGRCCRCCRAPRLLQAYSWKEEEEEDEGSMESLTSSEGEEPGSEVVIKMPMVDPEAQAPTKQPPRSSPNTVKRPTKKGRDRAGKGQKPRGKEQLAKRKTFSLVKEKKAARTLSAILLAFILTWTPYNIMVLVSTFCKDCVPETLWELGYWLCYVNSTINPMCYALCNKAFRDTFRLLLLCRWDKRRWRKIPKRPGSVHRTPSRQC
Outline: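 Compounds were tested at 15 concentrations in three independent runs. Dye-loaded CHRM1-CHO cells were exposed 5 min at room temperature before stimulation by acetylcholine added at 50nM. Intracellular calcium was read kinetically on FDSS for 3 min.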

[13] = biological target: Muscarinic acetylcholine receptor M1 (Homo sapiens) (UniProt P11229); assay: Cholinergic receptor muscarinic 1 (CHRM1) small molecule agonists, cell-based qHTS assay (AID 1963589); further: nearly all actives have a fitted effect of over 35% in size
Outline: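 Calcium flux read-out: kinetic fluorescence at 1 sec intervals after pin-tool compound addition to dye-loaded CHRM1-CHO cells (human M1). Agonist mode; 15 concentrations tested in triplicate independent runs.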

[14] = cAMP Responsive Elements (CRE) small molecule agonists, cell-based qHTS assay (AID 1963590)
Outline: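 Beta-lactamase reporter readout: LiveBLAzer B/G FRET substrate, 2 h at room temperature, added after 3 h compound treatment of CRE-bla HEK 293T cells at 37 C/5% CO2.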

[15] = cAMP Responsive Elements (CRE) small molecule antagonists, cell-based qHTS assay (AID 1963591; active means well fitted inhibition curve with a large enough effect in the signal ratio in the repeat runs, not every such curve was filed as active; the % refers to the signal ratio)
Outline: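 HEK293T CRE-bla; 18 h preincubation; compound pin-transfer; NKH477 0.25 uM final, 3 h, 37 C; LiveBLAzer FRET substrate 2 h RT.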

[16] = biological target: Beta-2 adrenergic receptor (Homo sapiens) (UniProt P07550); assay: Adrenergic beta2 receptor (ADRB2) small molecule antagonists, cell-based qHTS assay (AID 1963592); further: nearly all actives have a fitted effect of over 50% in size; further: potency means the concentration at half of the fitted maximal effect; on activity change, negative = inhibition: series mostly up to about 92 µM
Beta-2 adrenergic receptor (Homo sapiens), sequence (P07550 whole entry, looked up): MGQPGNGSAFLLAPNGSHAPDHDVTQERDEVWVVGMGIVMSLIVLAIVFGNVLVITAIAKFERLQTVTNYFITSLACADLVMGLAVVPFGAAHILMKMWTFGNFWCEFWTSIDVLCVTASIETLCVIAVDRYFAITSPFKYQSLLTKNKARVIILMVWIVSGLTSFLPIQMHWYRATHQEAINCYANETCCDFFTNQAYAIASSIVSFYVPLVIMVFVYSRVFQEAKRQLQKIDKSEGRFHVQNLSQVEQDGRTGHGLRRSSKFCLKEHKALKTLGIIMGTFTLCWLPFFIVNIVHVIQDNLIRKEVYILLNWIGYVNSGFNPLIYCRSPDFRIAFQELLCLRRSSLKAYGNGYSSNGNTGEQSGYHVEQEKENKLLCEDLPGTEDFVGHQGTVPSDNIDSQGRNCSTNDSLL
Outline: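 Assay format: CHO-ADRB2 cells, 18-20hr seeding at 37C/5% CO2, then compound plus 1nM isoproterenol agonist mix for 0.5hr RT. Homogeneous time-resolved fluorescence cAMP detection after 1hr, expressed as 665/615 nm ratio.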

[17] = biological target: D(2) dopamine receptor (Homo sapiens) (UniProt P14416); assay: Dopamine D2 receptor (DRD2) small molecule antagonists, cell-based qHTS assay (AID 1963595; active means well fitted inhibition curve with a large enough effect in the signal ratio in the repeat runs, with a control signal flat; the % refers to the signal ratio; further: potency means the concentration at half of the fitted maximal effect)
D(2) dopamine receptor (Homo sapiens), sequence (P14416 whole entry, looked up): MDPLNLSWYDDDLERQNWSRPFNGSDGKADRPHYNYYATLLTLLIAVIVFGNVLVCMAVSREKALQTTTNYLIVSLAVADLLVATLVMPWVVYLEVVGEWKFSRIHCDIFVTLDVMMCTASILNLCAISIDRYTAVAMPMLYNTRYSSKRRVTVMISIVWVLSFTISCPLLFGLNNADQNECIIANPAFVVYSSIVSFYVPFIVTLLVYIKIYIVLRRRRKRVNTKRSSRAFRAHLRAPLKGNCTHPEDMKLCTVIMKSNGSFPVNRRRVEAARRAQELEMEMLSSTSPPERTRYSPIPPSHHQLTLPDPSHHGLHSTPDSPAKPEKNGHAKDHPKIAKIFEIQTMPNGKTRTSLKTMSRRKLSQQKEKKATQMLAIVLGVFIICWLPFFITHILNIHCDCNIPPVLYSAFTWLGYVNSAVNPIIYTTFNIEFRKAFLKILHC
Outline: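 HEK293 cells stably expressing DRD2, preincubated with 0.1 mM Ro20-1724 and compounds 10 min, were stimulated with 200 nM NKH477 plus 12 nM quinpirole for 30 min at room temperature; cAMP measured by HTRF (665/620 nm).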

[18] = p53 small molecule agonists, cell-based qHTS assay with rat liver microsomes: qHTS cell viability counter screen (AID 1963580); further: nearly all actives have a fitted effect of over 45% in size
Outline: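 Cytotoxicity counter screen: intracellular ATP measured by CellTiter-Glo luminescence in the same wells as the beta-lactamase reporter read, on HCT-116 p53RE-bla cells exposed 16 h at 37 C to compounds with rat liver microsomes and NADPH, each 0.5 mg/mL final.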

[19] = biological target: D(2) dopamine receptor (Homo sapiens) (UniProt P14416); assay: Dopamine D2 receptor (DRD2) small molecule agonists, cell-based qHTS assay (AID 1963594); further: nearly all actives have a fitted effect of over 35% in size; further: potency means the concentration at half of the fitted maximal effect
Outline: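 HEK293 cells stably expressing human DRD2, pre-treated with PDE inhibitor Ro20-1724 (0.1 mM final) and compound 10 min at room temperature, then stimulated with NKH477 (200nM […]) for 30 min. cAMP read by HTRF (665/620 nm).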

[20] = biological target: Beta-2 adrenergic receptor (Homo sapiens) (UniProt P07550); assay: Adrenergic beta2 receptor (ADRB2) small molecule agonists, cell-based qHTS assay (AID 1963593);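 further: CHO cells stably overexpressing human ADRB2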
Outline: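 CHO cells stably over-expressing ADRB2 were plated overnight at 37C, then dosed with compounds plus a stimulation mix containing 100uM IBMX and 25uM Ro-20-1724 for 0.5hr at room temperature. cAMP was measured by HTRF competition, 1hr.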
On the % scale 0 is the no-effect control and ±100 the full control effect.

C=Cc1ccc(O)c(OC)c1
active: Potency [1] 48.6 µM
inactive: Potency [2] | Potency [3] | Potency [4] | Potency [5] | Potency [6] | Potency [7] | Potency [8] | Potency [9] | Potency [10] | Potency [11] | Potency [12] | Potency [13] | Potency [14] | Potency [15] | Potency [16] | Potency [17]

OCCN1CCN(CCCN2c3ccccc3Sc3ccc(C(F)(F)F)cc32)CC1
inactive: Potency [1] | Potency [2] | Potency [3] | Potency [4] | Potency [5] | Potency [6] | Potency [7] | Potency [18] | Potency [8] | Potency [14] | Potency [15] | Potency [19]
active: Potency [16] 10.6 µM

CSc1ccc(/C=C2/C(C)=C(CC(=O)O)c3cc(F)ccc32)cc1
inactive: Potency [1] | Potency [2] | Potency [3] | Potency [4] | Potency [5] | Potency [6] | Potency [7] | Potency [18] | Potency [16] | Potency [19] | Potency [17]

CC(=O)CC(=O)c1ccccc1
active: Potency [1] 54.8 µM
inactive: Potency [2] | Potency [3] | Potency [4] | Potency [5] | Potency [6] | Potency [7] | Potency [18] | Potency [10] | Potency [11] | Potency [12] | Potency [13] | Potency [15] | Potency [16] | Potency [19] | Potency [17]

O=[N+]([O-])c1ccc(Nc2ccc(Nc3ccccc3)c(S(=O)(=O)O)c2)c([N+](=O)[O-])c1
inactive: Potency [1] | Potency [2] | Potency [3] | Potency [4] | Potency [5] | Potency [6] | Potency [7] | Potency [18] | Potency [9] | Potency [10] | Potency [12] | Potency [13] | Potency [14] | Potency [15] | Potency [16] | Potency [20] | Potency [19]

O=c1cc(-c2ccc(O)cc2)oc2cc(O)cc(O)c12
inactive: Potency [2] | Potency [3] | Potency [4] | Potency [5] | Potency [6] | Potency [7] | Potency [18] | Potency [8] | Potency [10] | Potency [11] | Potency [12] | Potency [13] | Potency [19] | Potency [17]
active: Potency [1] 8.75 µM and 9.69 µM

CN(C)C(=O)NC1(c2ccccc2)CCN(CCC[C@]2(c3ccc(Cl)c(Cl)c3)CCCN(C(=O)c3ccccc3)C2)CC1
inactive: activity, positive = activation [1] 6.8% [at 19 µM] | activity change [2] -0.446% [at 11.8 µM, stronger effect = higher value] | activation [3] 0.0463% [at 15.8 µM] | activation [4] 0.0814% [at 11.8 µM] | activation [5] 8.31% [at 13.5 µM] | activation [6] 0.0763% [at 13.6 µM] | activity change, negative = cytotoxicity [7] -5.88% [at 13.5 µM] | activity change, negative = cytotoxicity [18] -4.37% [at 13.5 µM] | activation [9] -4.21% [at 13.5 µM] | activity, negative = inhibition [10] 9.02% [at 12.7 µM] | activation [11] 1.46% [at 15.9 µM] | activity, negative = inhibition [12] -18.4% [at 12.6 µM] | activation [13] 0.44% [at 15.8 µM] | activity change, negative = inhibition [16] 9.65% [at 19 µM] | activation [20] 0.625% [at 19 µM] | activation [19] -11.2% [at 19 µM] | activity change, negative = inhibition [17] 3.81% [at 18.9 µM]

Oc1ccc(Cl)cc1C1CCCC1
active: Potency [7] 36.3 µM | Potency [17] 61.1 µM
inactive: Potency [1] | Potency [2] | Potency [3] | Potency [4] | Potency [5] | Potency [6] | Potency [18] | Potency [9] | Potency [10] | Potency [13] | Potency [16] | Potency [19]

Oc1cc2c(cc1O)[C@H]1c3ccc(O)c(O)c3OC[C@@]1(O)C2
inactive: Potency [1] | Potency [2] | Potency [3] | Potency [4] | Potency [5] | Potency [6] | Potency [7] | Potency [18] | Potency [9] | Potency [10] | Potency [11] | Potency [12] | Potency [13] | Potency [14]

CCc1cc(C(C)(C)C)c(O)c(C(C)(C)C)c1
active: Potency [1] 34.7 µM
inactive: Potency [2] | Potency [3] | Potency [4] | Potency [5] | Potency [6] | Potency [7] | Potency [18] | Potency [8] | Potency [10] | Potency [11] | Potency [13] | Potency [14] | Potency [15] | Potency [16] | Potency [20] | Potency [19] | Potency [17]

NC(=O)C1(N2CCCCC2)CCN(CCCN2c3ccccc3CCc3ccc(Cl)cc32)CC1
active: Potency [10] 103 nM | Potency [17] 0.376 µM
inactive: Potency [1] | Potency [2] | Potency [3] | Potency [4] | Potency [5] | Potency [6] | Potency [7] | Potency [18] | Potency [12] | Potency [13]

N#C/C(=C1/SC[C@@H](c2ccc(Cl)cc2Cl)S1)n1ccnc1
active: Potency [19] 26.6 µM
inactive: Potency [1] | Potency [2] | Potency [3] | Potency [4] | Potency [5] | Potency [6] | Potency [7] | Potency [18] | Potency [8] | Potency [10] | Potency [11] | Potency [12] | Potency [13] | Potency [16] | Potency [20] | Potency [17]

COc1cc(Nc2c(C#N)cnc3cc(OCCCN4CCN(C)CC4)c(OC)cc23)c(Cl)cc1Cl
inactive: Potency [1] | Potency [2] | Potency [3] | Potency [4] | Potency [5] | Potency [6] | Potency [7] | Potency [18] | Potency [11] | Potency [12] | Potency [15] | Potency [16] | Potency [20] | Potency [19] | Potency [17]

Clc1ccc(Cn2c(CN3CCCC3)nc3ccccc32)cc1
active: Potency [1] 33.5 µM
inactive: Potency [2] | Potency [3] | Potency [4] | Potency [5] | Potency [6] | Potency [7] | Potency [18] | Potency [8] | Potency [13] | Potency [20] | Potency [19] | Potency [17]

O=c1[nH]c2ccccc2n1CCCN1CCN(C(c2ccccc2)c2ccccc2)CC1
inactive: Potency [1] | Potency [2] | Potency [3] | Potency [4] | Potency [5] | Potency [6] | Potency [7] | Potency [18] | Potency [11] | Potency [12] | Potency [13] | Potency [16] | Potency [19]
active: Potency [10] 5.2 nM | Potency [17] 11.9 µM
